Data on two compounds can be found in ChEMBL document CHEMBL1961873, “Compounds: GSK PKIS; Assays: Nanosyn kinase panel” (2012).

In assay [1] the target is Protein kinase C gamma type (Homo sapiens) (UniProt P05129). The conditions noted are these: at 1 µM.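 Further: each value is an averaged percent inhibition of the enzyme.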
The target in assay [2] is T1, Protein kinase C iota type (Homo sapiens) (UniProt P41743).
T1 sequence (whole entry): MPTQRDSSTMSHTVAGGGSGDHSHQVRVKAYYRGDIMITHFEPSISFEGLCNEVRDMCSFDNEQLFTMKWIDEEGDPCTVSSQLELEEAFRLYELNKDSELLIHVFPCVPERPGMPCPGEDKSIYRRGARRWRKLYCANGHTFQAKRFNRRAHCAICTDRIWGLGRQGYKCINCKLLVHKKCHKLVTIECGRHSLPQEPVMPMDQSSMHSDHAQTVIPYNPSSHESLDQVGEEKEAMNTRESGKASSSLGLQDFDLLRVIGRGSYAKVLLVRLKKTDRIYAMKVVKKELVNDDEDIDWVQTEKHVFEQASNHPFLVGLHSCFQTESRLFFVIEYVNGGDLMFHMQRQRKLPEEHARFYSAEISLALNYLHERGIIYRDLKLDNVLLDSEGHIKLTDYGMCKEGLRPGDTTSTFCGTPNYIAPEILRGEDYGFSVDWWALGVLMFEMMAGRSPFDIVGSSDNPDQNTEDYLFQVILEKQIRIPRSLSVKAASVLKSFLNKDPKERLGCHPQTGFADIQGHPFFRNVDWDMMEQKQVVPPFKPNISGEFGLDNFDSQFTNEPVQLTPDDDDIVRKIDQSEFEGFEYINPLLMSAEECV
The conditions noted are these: at 0.1 µM.

The target in assay [3] is T1, Protein kinase C iota type (Homo sapiens). The conditions noted are these: at 1 µM.
Assay [4] has as its target Protein kinase C theta type (Homo sapiens) (UniProt Q04759). The conditions noted are these: at 0.1 µM.
Assay [5] shares this target. The conditions noted are these: at 1 µM.
The target of assay [6] is Protein kinase C beta type (Homo sapiens) (UniProt P05771). The note with it: at 0.1 µM.
Sequence of Protein kinase C beta type (Homo sapiens) (P05771 2-671 limits assumed): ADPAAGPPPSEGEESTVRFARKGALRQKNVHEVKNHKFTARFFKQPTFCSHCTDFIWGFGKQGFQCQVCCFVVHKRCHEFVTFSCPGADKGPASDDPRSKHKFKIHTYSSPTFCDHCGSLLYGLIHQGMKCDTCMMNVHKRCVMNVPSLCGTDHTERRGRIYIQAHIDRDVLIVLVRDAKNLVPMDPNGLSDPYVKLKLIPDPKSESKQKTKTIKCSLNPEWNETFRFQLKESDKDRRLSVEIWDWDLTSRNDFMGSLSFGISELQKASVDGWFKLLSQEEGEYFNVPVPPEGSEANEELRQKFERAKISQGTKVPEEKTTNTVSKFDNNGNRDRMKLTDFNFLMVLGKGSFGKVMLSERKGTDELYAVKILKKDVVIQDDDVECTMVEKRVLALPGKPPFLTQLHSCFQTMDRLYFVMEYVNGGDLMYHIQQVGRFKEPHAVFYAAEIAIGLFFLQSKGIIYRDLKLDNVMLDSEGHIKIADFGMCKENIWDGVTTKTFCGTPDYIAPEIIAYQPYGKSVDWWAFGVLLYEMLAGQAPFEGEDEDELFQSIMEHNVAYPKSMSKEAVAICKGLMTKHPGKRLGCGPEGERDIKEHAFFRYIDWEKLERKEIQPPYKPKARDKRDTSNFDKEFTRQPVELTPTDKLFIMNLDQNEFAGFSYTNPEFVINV
For assay [7] the target is unchanged. The note with it: at 1 µM.
Assay [8] has as its target T2, Serine/threonine-protein kinase D1 (Homo sapiens) (UniProt Q15139).
T2 sequence (whole entry): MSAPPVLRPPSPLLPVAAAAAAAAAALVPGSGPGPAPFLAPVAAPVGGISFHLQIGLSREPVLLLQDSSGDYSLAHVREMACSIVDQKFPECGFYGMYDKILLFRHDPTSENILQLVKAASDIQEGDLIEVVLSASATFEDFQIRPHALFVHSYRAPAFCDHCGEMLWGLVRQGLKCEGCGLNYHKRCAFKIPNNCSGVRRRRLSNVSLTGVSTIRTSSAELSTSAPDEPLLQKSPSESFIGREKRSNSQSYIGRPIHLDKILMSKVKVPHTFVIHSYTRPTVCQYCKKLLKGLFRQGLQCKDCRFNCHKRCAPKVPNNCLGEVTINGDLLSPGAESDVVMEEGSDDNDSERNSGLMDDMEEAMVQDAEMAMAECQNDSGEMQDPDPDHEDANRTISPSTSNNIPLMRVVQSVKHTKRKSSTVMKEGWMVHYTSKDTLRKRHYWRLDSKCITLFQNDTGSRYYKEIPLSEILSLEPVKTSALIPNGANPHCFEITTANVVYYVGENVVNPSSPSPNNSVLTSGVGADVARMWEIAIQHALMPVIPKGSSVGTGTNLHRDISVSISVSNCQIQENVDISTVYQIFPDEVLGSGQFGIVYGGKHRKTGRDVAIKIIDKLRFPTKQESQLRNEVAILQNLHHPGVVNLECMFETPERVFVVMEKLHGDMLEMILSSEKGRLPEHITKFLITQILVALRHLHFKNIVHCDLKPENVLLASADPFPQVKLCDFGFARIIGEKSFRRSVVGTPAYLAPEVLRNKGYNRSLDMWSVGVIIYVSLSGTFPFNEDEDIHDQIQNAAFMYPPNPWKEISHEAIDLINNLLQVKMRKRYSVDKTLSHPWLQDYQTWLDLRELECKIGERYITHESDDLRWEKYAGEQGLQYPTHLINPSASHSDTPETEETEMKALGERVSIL
The conditions noted are these: at 0.1 µM.

Assay [9] concerns the target T2, Serine/threonine-protein kinase D1 (Homo sapiens). The conditions noted are these: at 1 µM.
For assay [10], the target named is T3, Serine/threonine-protein kinase D2 (Homo sapiens) (UniProt Q9BZL6).
T3 sequence (whole entry): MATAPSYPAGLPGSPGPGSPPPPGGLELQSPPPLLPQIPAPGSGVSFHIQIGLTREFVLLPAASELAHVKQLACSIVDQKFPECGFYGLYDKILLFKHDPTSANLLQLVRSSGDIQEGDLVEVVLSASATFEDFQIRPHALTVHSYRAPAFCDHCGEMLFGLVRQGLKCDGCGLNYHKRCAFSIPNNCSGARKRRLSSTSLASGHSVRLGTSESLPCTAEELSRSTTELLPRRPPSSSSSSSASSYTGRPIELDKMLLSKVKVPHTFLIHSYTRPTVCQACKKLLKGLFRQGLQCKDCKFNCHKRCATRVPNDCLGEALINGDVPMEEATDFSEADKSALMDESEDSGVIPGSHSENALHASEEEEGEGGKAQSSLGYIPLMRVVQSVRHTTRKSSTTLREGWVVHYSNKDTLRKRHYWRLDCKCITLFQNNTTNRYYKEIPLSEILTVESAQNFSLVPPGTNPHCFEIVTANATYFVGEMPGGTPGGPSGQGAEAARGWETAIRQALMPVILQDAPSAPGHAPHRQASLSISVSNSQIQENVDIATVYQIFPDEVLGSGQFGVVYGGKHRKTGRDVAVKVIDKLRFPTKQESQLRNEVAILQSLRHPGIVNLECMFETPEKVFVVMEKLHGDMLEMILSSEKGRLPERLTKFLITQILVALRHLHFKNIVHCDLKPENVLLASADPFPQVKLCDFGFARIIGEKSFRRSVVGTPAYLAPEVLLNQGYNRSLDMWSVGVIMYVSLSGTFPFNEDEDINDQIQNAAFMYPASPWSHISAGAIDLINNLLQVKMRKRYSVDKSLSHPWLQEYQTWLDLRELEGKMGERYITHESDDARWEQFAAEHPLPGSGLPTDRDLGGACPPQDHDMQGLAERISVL
The note with it: at 0.1 µM.

For assay [11], the target named is T3, Serine/threonine-protein kinase D2 (Homo sapiens). The conditions noted are these: at 1 µM.
The target in assay [12] is T4, Serine/threonine-protein kinase D3 (Homo sapiens) (UniProt O94806).
T4 sequence (whole entry): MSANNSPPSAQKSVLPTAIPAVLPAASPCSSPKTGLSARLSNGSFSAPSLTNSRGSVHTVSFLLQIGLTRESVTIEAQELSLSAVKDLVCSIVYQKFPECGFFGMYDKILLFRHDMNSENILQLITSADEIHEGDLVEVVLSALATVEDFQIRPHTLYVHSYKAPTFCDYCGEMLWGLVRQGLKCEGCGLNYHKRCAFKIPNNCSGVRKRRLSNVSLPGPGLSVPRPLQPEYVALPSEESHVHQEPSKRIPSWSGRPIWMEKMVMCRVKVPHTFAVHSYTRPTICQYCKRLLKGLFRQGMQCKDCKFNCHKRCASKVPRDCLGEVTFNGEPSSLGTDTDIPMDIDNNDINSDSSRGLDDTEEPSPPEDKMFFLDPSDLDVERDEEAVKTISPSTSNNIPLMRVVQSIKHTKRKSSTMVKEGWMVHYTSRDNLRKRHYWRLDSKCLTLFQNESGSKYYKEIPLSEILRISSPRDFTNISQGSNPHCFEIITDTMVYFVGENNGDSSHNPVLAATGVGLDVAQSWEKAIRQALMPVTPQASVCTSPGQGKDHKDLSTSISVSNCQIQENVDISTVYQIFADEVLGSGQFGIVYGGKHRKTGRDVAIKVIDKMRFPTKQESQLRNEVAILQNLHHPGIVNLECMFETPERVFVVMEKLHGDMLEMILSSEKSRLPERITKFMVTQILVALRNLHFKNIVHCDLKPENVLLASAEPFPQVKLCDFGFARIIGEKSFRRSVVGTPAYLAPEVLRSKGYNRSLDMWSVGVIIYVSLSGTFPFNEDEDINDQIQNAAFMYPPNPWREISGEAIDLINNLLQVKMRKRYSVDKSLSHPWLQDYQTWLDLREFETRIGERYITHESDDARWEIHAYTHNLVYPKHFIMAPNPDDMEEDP
The note with it: at 0.1 µM.

In assay [13] the target is T4, Serine/threonine-protein kinase D3 (Homo sapiens). The conditions noted are these: at 1 µM.
The target of assay [14] is T5, cGMP-dependent protein kinase 1 (Homo sapiens) (UniProt Q13976).
T5 sequence (whole entry): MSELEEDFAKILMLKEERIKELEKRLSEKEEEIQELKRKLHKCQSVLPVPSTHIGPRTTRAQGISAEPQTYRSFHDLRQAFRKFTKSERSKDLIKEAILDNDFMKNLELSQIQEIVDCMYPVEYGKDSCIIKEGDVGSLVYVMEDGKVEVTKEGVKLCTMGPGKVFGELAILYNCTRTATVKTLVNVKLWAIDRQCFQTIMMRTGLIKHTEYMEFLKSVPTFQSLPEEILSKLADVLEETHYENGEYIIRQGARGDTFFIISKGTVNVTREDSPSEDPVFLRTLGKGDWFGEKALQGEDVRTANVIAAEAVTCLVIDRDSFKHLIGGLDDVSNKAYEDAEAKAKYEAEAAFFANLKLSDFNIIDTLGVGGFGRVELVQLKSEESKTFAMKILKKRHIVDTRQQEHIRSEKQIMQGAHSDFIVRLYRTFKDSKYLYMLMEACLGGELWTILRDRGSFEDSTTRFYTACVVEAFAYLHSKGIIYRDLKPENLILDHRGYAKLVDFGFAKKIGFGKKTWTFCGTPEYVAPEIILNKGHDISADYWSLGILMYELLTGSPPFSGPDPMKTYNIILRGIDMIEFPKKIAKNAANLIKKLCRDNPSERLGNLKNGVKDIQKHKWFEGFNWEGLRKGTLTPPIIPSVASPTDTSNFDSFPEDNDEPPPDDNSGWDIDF
The conditions noted are these: at 0.1 µM.

Assay [15] deals with T5, cGMP-dependent protein kinase 1 (Homo sapiens). The conditions noted are these: at 1 µM.
In assay [16] the target is T6, cGMP-dependent protein kinase 2 (Homo sapiens) (UniProt Q13237).
T6 sequence (whole entry): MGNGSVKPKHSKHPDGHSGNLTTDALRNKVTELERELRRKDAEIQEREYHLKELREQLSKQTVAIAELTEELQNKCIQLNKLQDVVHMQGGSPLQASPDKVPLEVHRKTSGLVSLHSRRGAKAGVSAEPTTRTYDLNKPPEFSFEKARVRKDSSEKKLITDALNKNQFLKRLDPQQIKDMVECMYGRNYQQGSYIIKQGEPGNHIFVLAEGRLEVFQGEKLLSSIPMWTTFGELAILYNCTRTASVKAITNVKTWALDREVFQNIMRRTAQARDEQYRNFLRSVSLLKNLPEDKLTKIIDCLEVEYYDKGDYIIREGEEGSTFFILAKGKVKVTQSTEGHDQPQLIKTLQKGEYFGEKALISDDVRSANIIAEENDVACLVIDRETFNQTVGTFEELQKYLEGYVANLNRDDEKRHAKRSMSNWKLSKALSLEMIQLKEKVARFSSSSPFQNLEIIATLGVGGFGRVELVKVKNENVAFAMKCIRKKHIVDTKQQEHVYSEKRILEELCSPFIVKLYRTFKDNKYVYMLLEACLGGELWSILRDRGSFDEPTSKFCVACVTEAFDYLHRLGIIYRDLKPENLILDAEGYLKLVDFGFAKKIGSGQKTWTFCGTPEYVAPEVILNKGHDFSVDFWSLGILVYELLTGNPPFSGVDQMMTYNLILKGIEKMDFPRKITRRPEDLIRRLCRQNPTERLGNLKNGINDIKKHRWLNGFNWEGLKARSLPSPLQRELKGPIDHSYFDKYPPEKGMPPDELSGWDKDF
The note with it: at 0.1 µM.

The target of assay [17] is T6, cGMP-dependent protein kinase 2 (Homo sapiens). The note with it: at 1 µM.
For assay [18], the target named is T7, cAMP-dependent protein kinase catalytic subunit PRKX (Homo sapiens) (UniProt P51817).
T7 sequence (whole entry): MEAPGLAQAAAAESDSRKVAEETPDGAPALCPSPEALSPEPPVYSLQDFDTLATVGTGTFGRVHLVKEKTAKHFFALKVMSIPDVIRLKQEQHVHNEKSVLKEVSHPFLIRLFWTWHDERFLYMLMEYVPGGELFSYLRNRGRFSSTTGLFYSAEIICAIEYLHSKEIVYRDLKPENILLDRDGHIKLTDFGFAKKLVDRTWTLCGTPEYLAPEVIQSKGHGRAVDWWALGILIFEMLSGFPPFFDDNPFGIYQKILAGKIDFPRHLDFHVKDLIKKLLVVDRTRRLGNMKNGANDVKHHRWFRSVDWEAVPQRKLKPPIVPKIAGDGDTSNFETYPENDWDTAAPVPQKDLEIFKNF
The conditions noted are these: at 0.1 µM.

For assay [19], the target named is T7, cAMP-dependent protein kinase catalytic subunit PRKX (Homo sapiens). The note with it: at 1 µM.
The target of assay [20] is Rho-associated protein kinase 1 (Homo sapiens) (UniProt Q13464). The conditions noted are these: at 0.1 µM.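 Further: values are mean percent inhibition of ROCK1.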
Sequence of Rho-associated protein kinase 1 (Homo sapiens) (Q13464 2-1354 limits assumed): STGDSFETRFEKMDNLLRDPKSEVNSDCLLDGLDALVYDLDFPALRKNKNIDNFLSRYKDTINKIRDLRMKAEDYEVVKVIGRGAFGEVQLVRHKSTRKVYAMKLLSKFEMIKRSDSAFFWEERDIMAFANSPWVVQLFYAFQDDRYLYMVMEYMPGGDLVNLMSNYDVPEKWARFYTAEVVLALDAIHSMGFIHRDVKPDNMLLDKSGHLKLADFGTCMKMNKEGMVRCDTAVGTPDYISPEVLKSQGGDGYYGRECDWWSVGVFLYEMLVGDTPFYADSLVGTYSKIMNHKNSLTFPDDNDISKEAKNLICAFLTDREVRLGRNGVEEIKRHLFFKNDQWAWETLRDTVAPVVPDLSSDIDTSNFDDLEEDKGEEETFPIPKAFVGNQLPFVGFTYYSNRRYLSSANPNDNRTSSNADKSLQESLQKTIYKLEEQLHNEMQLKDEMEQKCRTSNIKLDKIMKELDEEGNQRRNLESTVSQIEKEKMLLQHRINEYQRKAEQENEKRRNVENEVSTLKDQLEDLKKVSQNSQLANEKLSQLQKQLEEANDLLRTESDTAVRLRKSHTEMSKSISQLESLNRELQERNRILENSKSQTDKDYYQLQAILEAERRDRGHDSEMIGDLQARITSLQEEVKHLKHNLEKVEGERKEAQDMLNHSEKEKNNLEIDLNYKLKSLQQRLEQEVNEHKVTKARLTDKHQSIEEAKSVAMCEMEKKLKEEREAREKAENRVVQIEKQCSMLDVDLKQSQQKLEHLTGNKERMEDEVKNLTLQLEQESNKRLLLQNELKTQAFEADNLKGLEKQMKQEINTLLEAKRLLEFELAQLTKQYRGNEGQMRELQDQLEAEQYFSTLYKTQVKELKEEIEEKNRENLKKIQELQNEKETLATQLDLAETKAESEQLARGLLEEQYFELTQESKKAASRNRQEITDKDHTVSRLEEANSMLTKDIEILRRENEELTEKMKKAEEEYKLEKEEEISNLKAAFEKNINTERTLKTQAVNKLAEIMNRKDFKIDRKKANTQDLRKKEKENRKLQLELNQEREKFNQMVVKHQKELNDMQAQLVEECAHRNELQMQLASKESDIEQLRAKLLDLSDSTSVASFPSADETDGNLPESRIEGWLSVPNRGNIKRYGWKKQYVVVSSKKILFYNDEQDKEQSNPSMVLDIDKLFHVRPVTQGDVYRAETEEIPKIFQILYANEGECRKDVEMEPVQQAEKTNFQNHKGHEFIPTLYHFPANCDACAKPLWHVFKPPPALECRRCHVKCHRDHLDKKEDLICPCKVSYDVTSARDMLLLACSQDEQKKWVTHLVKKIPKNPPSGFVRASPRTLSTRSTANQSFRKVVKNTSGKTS

SMILES strings stand for the structures.

Sequence of Protein kinase C theta type (Homo sapiens) (Q04759 whole entry, looked up): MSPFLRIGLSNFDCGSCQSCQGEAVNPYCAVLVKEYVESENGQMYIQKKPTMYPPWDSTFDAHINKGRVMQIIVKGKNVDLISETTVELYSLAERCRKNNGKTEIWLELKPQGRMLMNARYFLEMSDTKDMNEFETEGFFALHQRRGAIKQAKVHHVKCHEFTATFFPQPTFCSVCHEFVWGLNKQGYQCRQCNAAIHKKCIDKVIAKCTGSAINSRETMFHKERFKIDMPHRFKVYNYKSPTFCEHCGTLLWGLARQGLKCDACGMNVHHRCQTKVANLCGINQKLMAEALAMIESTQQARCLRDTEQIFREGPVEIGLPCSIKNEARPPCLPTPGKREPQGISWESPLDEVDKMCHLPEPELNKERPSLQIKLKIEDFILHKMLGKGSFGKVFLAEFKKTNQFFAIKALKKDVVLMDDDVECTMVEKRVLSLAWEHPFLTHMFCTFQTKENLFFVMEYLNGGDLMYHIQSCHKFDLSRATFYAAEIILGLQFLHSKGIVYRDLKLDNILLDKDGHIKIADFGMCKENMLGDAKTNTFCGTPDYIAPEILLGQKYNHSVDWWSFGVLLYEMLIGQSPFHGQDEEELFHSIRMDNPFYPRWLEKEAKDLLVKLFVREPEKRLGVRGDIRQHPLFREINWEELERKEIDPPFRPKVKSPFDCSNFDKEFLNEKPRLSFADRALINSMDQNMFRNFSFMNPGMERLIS

Take `CN1CCC(n2cnc(-c3ccc(F)cc3)c2-c2ccnc(Nc3ccccc3)n2)CC1`: the inhibition (commonly the relative decrease from the control value, in per cent) in assay [1] came to 33.8%; in assay [2], 1.53%; in assay [3] it was 1.32%; in assay [4], 1.16%; in assay [5], 4.03%; in assay [6], 27.4%. For the same compound, the inhibition in [7] turned out to be 66.5%; in assay [8], 5.32%; in [9], 39.6%; in [10] it was 7.44%; in [11] it was 46.5%; in [12] it was 6.42%. Besides, the inhibition in assay [13] was found to be 43.5%; in assay [14], 1.69%; in assay [15], 3.29%; in assay [16], 0.99%; in assay [17], 5.8%; in assay [18], 1.37%. The inhibition in assay [19] was 1.71%; in assay [20], -0.46%.
For `CCCN(CCS(C)(=O)=O)Cc1ccc(-c2ccc3ncnc(Nc4ccc(OCc5cccc(F)c5)c(Cl)c4)c3c2)o1`, the inhibition is 2.5% in assay [1]; 1.67% in [2]; -0.59% in assay [3]; 0.4% in assay [4]; 0.62% in assay [5]; 1.13% in assay [6]. The inhibition was 2.02% in assay [7]; 1.1% in assay [8]; 2.52% in assay [9]; 0.95% in assay [10]; 1.95% in [11]; 1.29% in assay [12]. Besides, the inhibition in assay [13] was 2.73%; in assay [14], 1.66%; in assay [15], 1.47%; in [16], 0.95%; in [17] it was 1.07%; in assay [18] it was 1.89%. The inhibition in assay [19] was 1.27%; in assay [20], 0.42%.
